Here are results for nine molecules from ChEMBL document CHEMBL3988442, “University of Dundee, Small-Polar-MMV Screening Library” (2021).

Design in all cases: scale not given: direction of the effect not stated beside the values
Test [1] concerns the target Protein translocase subunit SecA (Escherichia coli (strain K12)) (UniProt P10408). Kind of test: Assay to Identify E. coli SecA ATPase Inhibitors. It counts as functional. To be noted: 30 µM.
Test [2] concerns the target T1, Ubiquitin-activating enzyme e1, putative (Leishmania donovani (strain BPK282A1)) (UniProt E9BSI1).
T1 sequence (whole entry): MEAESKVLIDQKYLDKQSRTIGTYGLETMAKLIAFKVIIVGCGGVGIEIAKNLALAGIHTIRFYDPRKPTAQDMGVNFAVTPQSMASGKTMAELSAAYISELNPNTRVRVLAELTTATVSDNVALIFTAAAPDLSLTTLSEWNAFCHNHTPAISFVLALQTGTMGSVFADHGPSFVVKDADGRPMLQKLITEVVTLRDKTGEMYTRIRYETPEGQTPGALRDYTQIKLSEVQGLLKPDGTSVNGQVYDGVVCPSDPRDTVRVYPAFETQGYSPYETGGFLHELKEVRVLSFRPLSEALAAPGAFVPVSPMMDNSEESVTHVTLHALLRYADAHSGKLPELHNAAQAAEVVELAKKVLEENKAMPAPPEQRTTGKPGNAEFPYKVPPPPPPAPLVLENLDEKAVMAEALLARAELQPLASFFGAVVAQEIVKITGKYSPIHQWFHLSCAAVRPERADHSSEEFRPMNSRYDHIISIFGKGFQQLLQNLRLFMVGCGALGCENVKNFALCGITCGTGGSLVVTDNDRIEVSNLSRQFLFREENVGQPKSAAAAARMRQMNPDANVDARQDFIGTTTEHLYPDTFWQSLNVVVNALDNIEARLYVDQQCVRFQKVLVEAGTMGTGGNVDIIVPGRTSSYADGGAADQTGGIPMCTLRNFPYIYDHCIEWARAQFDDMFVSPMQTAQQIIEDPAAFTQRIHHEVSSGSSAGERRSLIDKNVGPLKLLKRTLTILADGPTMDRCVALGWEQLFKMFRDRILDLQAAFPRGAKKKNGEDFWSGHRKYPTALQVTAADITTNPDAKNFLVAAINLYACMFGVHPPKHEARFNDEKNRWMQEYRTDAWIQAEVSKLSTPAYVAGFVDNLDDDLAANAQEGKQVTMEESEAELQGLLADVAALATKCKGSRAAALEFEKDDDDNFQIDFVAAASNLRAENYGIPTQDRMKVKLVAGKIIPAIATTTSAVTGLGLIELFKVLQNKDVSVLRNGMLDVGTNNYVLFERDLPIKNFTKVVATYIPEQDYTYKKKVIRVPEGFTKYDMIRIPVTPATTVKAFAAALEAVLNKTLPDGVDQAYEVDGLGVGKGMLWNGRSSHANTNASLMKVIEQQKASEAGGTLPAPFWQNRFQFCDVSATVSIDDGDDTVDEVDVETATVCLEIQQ
The test can be described thus: Leishmania donovani Ubiquitin Activating Enzyme (LdE1). The note with it: 30 µM. The test is classed as functional.

Test [3] concerns the target AMP-activated protein kinase, AMPK (Homo sapiens) (UniProt P54646+O43741+P54619+Q9UGJ0+Q9Y478+Q13131+Q9UGI9). Kind of test: AMP-dependent Kinase enzyme assay. An in vitro enzyme assay that detects ADP turnover that is directly proportional to AMPK activity. This uses naive AMPK that is activated during the assay with MK-8722. The test is classed as functional. To be noted: 30 µM.

For test [4], the target named is Sialic acid-binding Ig-like lectin 9 (Homo sapiens) (UniProt Q9Y336). The test can be described thus: Hs-Siglec9 ALPHAscreen SOP 20170721. To be noted: 10 µM.
The subject of another test is Trypanosoma cruzi. The test can be described thus: Trypanosoma cruzi phosphomannomutase and mannose-1-phosphate guanylyltransferase assay. To be noted: 10 µM. It counts as functional.
The target of test [5] is T2, Arginase-2, mitochondrial (Homo sapiens) (UniProt P78540).
T2 sequence (whole entry): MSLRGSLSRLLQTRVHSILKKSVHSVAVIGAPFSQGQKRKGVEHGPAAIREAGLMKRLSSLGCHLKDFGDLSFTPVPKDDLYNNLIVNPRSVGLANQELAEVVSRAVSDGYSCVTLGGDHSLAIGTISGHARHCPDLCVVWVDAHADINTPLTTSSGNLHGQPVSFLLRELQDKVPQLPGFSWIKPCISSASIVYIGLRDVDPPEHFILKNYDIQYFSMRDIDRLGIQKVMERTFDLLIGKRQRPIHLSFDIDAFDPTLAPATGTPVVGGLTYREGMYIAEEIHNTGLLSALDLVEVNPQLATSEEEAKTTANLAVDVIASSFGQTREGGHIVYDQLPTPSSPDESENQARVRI
The test can be described thus: in vitro enzyme assay to detect the production of urea directly proportional to the activity of Arginase II. Note: in the data most compounds retested in dose-response had high values. The note with it: 33.3 µM. It counts as functional.

The target of test [6] is T3, Proteasome subunit beta (Trypanosoma cruzi) (UniProt O96673).
T3 sequence (whole entry): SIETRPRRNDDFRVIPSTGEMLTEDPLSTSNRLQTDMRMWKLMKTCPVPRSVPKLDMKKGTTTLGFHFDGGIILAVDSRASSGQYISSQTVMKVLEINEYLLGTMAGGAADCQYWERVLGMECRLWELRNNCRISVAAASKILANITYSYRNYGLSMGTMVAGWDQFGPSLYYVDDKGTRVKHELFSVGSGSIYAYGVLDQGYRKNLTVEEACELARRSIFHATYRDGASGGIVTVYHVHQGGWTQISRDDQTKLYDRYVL
The test can be described thus: Trypanosoma cruzi proteasome chymotrypsin-like activity (TcProtChymo) assay. Note: in the data most compounds retested in dose-response had high values. To be noted: 9.37 µM. It counts as functional.

The species entered for another test is Homo sapiens. Kind of test: To identify inhibition of the IFN signalling (Jak-Stat) pathway via expression of an eGFP reporter gene under the control of an IFN-stimulated response element (ISRE) containing MxA promoter. It counts as functional. To be noted: 30 µM. A general note: Reporter assays use an easily measured gene product as a stand-in for the process of interest.

Test [7] deals with T4, Tyrosyl-tRNA synthetase, putative (Trypanosoma cruzi (strain CL Brener)) (UniProt Q4DSP6).
T4 sequence (whole entry): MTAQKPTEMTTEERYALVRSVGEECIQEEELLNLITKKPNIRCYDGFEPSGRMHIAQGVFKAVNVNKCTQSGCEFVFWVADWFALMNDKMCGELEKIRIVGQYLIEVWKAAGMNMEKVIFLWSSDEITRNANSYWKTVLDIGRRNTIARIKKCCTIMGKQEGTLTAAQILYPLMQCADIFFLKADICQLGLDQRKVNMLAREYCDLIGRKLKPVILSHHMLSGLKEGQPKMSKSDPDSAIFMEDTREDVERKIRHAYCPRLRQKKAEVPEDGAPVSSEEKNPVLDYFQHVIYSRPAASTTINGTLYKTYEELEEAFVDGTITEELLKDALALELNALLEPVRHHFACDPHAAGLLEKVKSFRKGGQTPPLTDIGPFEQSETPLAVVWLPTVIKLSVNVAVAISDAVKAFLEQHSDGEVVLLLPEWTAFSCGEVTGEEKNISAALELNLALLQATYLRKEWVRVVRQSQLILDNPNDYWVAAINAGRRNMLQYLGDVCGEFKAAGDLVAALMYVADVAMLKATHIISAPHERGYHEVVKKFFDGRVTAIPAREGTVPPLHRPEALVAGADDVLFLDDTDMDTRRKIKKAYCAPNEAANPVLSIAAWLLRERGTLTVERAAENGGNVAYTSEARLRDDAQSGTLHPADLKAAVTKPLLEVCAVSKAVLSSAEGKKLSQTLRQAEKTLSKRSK
Kind of test: Trypanosoma cruzi tyrosyl tRNA synthetase (TcYRS) _High Tyrosine SOP. Note: in the data most compounds retested in dose-response had high values. The test is classed as functional. The note with it: 30 µM.

In test [8] the target is T4, Tyrosyl-tRNA synthetase, putative (Trypanosoma cruzi (strain CL Brener)). The test can be described thus: Trypanosoma cruzi tyrosyl tRNA synthetase (TcYRS) SOP. It counts as functional. To be noted: 30 µM.
Test [9] has as its target Chromo domain-containing protein 1 (Saccharomyces cerevisiae (strain ATCC 204508 / S288c) (Baker's yeast)) (UniProt P32657). Kind of test: ScCHD-1 Enzyme Inhibition Assay. Note: in the data most compounds retested in dose-response had high values. The test is classed as functional. To be noted: 30 µM.

For part of these data: Potency and affinity values are given separately.

Sequence of Chromo domain-containing protein 1 (Saccharomyces cerevisiae (strain ATCC 204508 / S288c) (Baker's yeast)) (P32657 whole entry, the tested form may be a part): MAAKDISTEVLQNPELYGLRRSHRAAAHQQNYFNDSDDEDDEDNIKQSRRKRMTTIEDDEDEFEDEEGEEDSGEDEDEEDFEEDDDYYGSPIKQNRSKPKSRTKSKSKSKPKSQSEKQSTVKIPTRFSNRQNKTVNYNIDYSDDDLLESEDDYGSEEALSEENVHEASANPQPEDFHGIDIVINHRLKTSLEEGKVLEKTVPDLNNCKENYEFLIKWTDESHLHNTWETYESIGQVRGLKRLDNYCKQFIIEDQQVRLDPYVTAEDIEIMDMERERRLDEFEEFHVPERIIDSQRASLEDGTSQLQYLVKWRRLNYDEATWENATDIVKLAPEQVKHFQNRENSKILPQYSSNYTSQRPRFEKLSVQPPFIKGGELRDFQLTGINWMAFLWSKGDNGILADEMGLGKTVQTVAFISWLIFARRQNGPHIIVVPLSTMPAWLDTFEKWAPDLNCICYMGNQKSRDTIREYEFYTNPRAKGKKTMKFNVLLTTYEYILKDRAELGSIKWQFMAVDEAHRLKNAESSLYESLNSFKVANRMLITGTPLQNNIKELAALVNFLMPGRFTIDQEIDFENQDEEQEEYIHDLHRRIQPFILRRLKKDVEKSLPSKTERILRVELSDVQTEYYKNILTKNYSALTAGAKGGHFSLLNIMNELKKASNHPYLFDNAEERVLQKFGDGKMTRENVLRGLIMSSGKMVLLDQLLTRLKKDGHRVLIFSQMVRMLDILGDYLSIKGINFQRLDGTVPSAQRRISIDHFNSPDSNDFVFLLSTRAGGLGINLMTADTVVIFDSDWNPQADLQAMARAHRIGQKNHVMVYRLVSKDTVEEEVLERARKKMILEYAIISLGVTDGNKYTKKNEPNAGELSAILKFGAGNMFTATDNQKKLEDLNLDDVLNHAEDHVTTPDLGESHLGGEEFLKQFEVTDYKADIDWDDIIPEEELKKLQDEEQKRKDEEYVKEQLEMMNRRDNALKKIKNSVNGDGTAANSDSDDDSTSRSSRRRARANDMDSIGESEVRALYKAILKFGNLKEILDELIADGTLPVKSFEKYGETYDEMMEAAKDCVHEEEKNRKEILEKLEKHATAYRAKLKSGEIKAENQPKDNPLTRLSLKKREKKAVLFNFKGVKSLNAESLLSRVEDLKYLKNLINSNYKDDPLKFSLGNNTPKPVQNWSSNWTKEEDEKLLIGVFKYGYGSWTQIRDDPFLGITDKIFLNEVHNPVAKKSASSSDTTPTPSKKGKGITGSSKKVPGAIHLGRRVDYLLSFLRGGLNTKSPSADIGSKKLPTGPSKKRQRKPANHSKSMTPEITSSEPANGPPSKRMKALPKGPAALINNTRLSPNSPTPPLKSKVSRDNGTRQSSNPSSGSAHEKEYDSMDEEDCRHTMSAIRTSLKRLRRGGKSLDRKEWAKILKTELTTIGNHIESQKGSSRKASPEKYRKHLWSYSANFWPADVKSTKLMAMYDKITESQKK
Sequence of Protein translocase subunit SecA (Escherichia coli (strain K12)) (P10408 whole entry): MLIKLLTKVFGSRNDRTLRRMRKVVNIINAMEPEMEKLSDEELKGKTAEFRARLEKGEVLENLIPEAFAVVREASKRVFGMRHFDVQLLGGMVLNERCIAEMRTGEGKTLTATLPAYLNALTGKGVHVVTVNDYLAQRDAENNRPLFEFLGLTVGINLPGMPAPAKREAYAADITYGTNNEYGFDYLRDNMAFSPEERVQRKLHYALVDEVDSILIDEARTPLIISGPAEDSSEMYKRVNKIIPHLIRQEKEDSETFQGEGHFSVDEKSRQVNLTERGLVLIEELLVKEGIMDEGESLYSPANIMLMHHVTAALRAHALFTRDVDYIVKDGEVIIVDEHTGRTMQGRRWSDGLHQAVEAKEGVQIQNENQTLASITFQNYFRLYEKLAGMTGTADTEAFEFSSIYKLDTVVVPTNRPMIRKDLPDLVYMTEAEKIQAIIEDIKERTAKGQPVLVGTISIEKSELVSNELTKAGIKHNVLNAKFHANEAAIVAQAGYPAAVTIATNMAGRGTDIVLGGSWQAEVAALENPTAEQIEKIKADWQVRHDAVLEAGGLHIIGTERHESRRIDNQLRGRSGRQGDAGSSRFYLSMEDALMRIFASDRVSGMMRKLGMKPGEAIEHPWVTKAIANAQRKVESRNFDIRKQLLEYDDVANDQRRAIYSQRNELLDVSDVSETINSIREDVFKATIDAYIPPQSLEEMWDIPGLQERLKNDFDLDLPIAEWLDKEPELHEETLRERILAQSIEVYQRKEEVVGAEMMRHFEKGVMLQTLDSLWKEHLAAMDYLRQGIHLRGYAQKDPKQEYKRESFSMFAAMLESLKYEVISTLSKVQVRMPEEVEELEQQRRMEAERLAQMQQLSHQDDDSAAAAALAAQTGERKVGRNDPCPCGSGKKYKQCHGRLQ
Sequence of Sialic acid-binding Ig-like lectin 9 (Homo sapiens) (Q9Y336 whole entry): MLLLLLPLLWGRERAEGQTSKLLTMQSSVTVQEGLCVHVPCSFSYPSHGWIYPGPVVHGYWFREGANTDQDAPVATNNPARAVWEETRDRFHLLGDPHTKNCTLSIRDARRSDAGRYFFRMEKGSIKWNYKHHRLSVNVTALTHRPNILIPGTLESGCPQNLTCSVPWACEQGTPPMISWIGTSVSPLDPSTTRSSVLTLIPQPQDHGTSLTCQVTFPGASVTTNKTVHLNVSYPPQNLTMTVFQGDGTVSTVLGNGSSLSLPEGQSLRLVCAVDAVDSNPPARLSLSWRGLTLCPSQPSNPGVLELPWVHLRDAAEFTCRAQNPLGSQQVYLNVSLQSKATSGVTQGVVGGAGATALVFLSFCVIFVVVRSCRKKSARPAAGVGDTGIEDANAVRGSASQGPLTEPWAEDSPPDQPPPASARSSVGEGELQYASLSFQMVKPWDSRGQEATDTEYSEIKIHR

For the molecule `Cn1cccc1CN1CCC2(CCCN(C(=O)c3cnccn3)C2)C1` (centres undefined), the Percent Effect is 0.875% in test [1]; 7.79% in [2]; -0.756% in [3]; -13.7% in [4]; -10.8% in the test with Trypanosoma cruzi; 11% in test [5]. Further, the Percent Effect is 14.4% in [6]; 29.7% in the test listed under Homo sapiens; -2.12% in [7]; -1.28% in test [8]; -9.31% in [9].

Take `COc1ccc(C2=C(C)C(N3CCc4ccccc43)=NS2(=O)=O)cc1`: the Percent Effect was -1.62% in test [1]; 20.8% in test [2]; -4.65% in test [3]; -5.53% in test [4]; 1.08% in the test on Trypanosoma cruzi; 3.23% in [5]. In addition, the Percent Effect was 12.7% in test [6]; 9.51% in the test listed under Homo sapiens; -1.06% in [7]; 8.97% in [8]; -11.2% in [9].

As for `O=C(CCc1cscn1)NS(=O)(=O)c1ccc2ccccc2c1`, the Percent Effect in [1] was -4.59%; in [2] it was 1.39%; in test [3], -10.1%; in test [4] it was 23.9%; with Trypanosoma cruzi, 3.4%; in test [5] it was 4.42%. For the same molecule, the Percent Effect in test [6] is 0.877%; in the test listed under Homo sapiens it was 0.282%; in test [7], 8.42%; in test [8], 5.13%; in test [9], -4.15%.

Turning to `Cc1nc(C)n(C2CCCN(C(=O)COCc3ccccc3)C2)n1` (centres undefined), the Percent Effect in [1] is -0.388%; in test [2], 0%; in test [3] it was 25.2%; in [4], 9.37%; with Trypanosoma cruzi, 2.25%; in test [5] it was 1.78%. Besides, the Percent Effect in test [6] was -4.22%; in the test filed under Homo sapiens, 4.38%; in test [7], 3.88%; in test [8], 12.2%; in [9], -7.13%.

As for `CC(NC(=O)NCCCn1ccnc1)c1ccc2c(c1)CCC(=O)N2` (centres undefined), the Percent Effect in test [1] was -5.85%; in [2], 22.8%; in [3], 0.7%; in [4], -8%; with Trypanosoma cruzi it was 8.4%; in test [5], -2.66%. The Percent Effect was 13% in test [6]; 10.8% in the test filed under Homo sapiens; 5.42% in [7]; 24.1% in test [8]; -6.95% in [9].

Take `Cc1nc(C2CCCN(C(=O)C(C)(C)n3cc(Cl)cn3)C2)no1` (centres undefined): the Percent Effect is -1.25% in [1]; 3.8% in [2]; -0.545% in test [3]; 3.13% in [4]; 2.77% in the test on Trypanosoma cruzi; 3.23% in test [5]. The Percent Effect is 0.343% in [6]; -9.61% in the test filed under Homo sapiens; 6.25% in test [7]; 7.59% in [8]; -13.7% in [9].

Consider `CC(=O)N1[C@H](Cn2cncn2)C[C@@H]2CN(S(C)(=O)=O)CC[C@@H]21`, for which the Percent Effect in [1] was -4.17%; in test [2] it was 10.4%; in test [3] it was 1.39%; in test [4], 9.47%; in the test with Trypanosoma cruzi it was 9.54%; in [5], -74.5%. Besides, the Percent Effect is 14.5% in test [6]; -25.9% in the test listed under Homo sapiens; 4.3% in test [7]; 16.1% in [8]; -4.74% in [9].

Take `COc1ccc(C)cc1NC(=O)Nc1cnc(N2CCN(C)CC2)nc1`: the Percent Effect is -1.71% in test [1]; 7.79% in [2]; 2.48% in test [3]; -0.124% in test [4]; 5.42% in the test on Trypanosoma cruzi; -12.3% in test [5]. Also, the Percent Effect in test [6] was 8.18%; in the test filed under Homo sapiens, 36.4%; in [7], 6.35%; in test [8], 11.5%; in [9] it was -11.3%.

Regarding `Clc1ccc(OCCN2CCN(CCn3cncn3)CC2)cc1`, the Percent Effect in [1] was -0.515%; in [2], -5.41%; in test [3], -3.56%; in [4], 26.8%; in the test with Trypanosoma cruzi, 8.69%; in [5] it was -2.86%. Besides, the Percent Effect in test [6] was 4.48%; in the test filed under Homo sapiens, 13.3%; in test [7], 1.59%; in test [8], 14.6%; in test [9], -8.8%.
